In publication PMC4552634, “A New Set of Chemical Starting Points with Plasmodium falciparum Transmission-Blocking Potential for Antimalarial Drug Discovery” (PLoS ONE, 2015):
Among all 13,000 compounds or so, about 3,200 (25%) showed an effect of 50% or more. Some of the results follow.

tested on: P. falciparum stage V gametocytes; parameters: BacTiter-Glo ATP luminescence viability of purified stage V gametocytes in 384-well plates, per cent inhibition versus DMSO; details: 48 h, 5 µM; inhibitor

| SMILES | % Inhibition [%] |
| --- | --- |
| Cc1ccccc1CCNC(=O)c1cnc(N2CCN(c3ccncc3)CC2)c(Cl)c1 [TCMDC-134598] | 14.18 |
| Cc1ccc(NC(=O)c2ccc3ncccc3c2)cc1OC1CCN(Cc2ccsc2)CC1 [TCMDC-134270] | 12.12 |
| Cc1cccc2nc(-c3ccc(-c4cccc(CN5CCN(CCN6CCOCC6)CC5)c4)s3)[nH]c12.O=C(O)C(F)(F)F [TCMDC-133925] | 7.217 |
| O=c1[nH]ccc2nc(N[C@@H]3CCNC3)nc(Nc3cccc(S(=O)(=O)N4CCOCC4)c3)c12 [TCMDC-135047] | 89.83 |
| COCCNCc1ccc(-c2cccc(CN(C(=O)CCC3CCCC3)C3CCN(Cc4ccccc4)CC3)c2)cc1 [TCMDC-140552] | 102.7 |
| Cc1cc(Nc2ccncc2)n2nc(C)c(-c3ccc(Cl)cc3)c2n1 [TCMDC-124478] | 102.4 |
| CC(C)(C)CC(C)(C)c1ccc(O)c(CNC2CCCCC2)c1 [TCMDC-137604] | 41.75 |
| Cc1ccccc1CNC(=O)Nc1cccc(-c2csc(N=C(N)N)n2)c1 [TCMDC-139553] | 79.76 |
| CN1CCC(NCc2ccc(-c3cccc(-c4nc5ccccc5[nH]4)c3)cc2)CC1 [TCMDC-132551] | 85.21 |
| Cc1ccc(C)c(-n2c(SCC(=O)Nc3ccc(C(N)=O)cc3)nnc2-c2cccc(Cl)c2)c1 [TCMDC-124332] | 36.9 |
| O=C(NCCCCN1CCN(c2cccc3ccccc23)CC1)c1ccc(NC(=O)c2ccc(Cl)cc2)cc1 [TCMDC-138514] | -0.4742 |
| CSCCC(C(=O)O)N1C(=O)c2ccccc2C1=O (centres unmarked) [TCMDC-125514] | -25.71 |
| COc1ccc(C(=O)CCC(=O)N(Cc2ccc(-c3ccc(CNCCc4ccc(S(C)(=O)=O)cc4)cn3)cc2)C2CC3CCC2C3)cc1F (centres unmarked) [TCMDC-141515] | -37.66 |
| COc1ccc(-c2ccc(NC(=O)c3ccc(C#N)cc3)c(F)c2)cc1CN(C)CCN(C)C [TCMDC-133366] | 57.41 |
| CNCc1ccc2nc(-c3coc(Cc4cc(Cl)ccc4OCC(C)C)n3)[nH]c2c1 [TCMDC-136808] | 13.07 |
| O=C(Nc1ccc(-c2cccc(-c3nc4ccc(C(F)(F)F)cc4[nH]3)c2)cc1)Nc1ccc(F)c(F)c1F [TCMDC-133228] | -36.32 |
| Cc1cc2c(cc1C(F)(F)F)N(C(=O)Nc1cc(OCCN(C(C)C)C(C)C)cc(C(F)(F)F)c1)CC2 [TCMDC-140341] | -56.2 |
| O=C(/C=C/c1ccccc1)N1CCOC(CCN2CCC(c3ccccc3)CC2)(c2ccc(Cl)c(Cl)c2)C1 (stereo not drawn) [TCMDC-135350] | 15.63 |
| COc1cc(Br)c(NC(=O)Nc2ccc(C(F)(F)F)c(O[C@@H]3CCN(C)C3)c2)cc1OC [TCMDC-135186] | -75.17 |
| O=c1cc(NCCCNCc2ccc(Cl)c(Cl)c2)[nH]c2ccc(C(F)(F)F)cc12 [TCMDC-139407] | 4.234 |
| O=C1OC2(CCN(C(=O)c3ccc(-n4cnnn4)cc3)CC2)CN1Cc1ccc(Cl)c(Cl)c1 [TCMDC-136544] | 34.85 |
| Cc1cc(N[C@@H](Cc2ccccc2)C(=O)NC2CCCC2)nc(NCCc2cccs2)n1 [TCMDC-134811] | 53.29 |

| SMILES | % Inhibition [%] |
| --- | --- |
| O=C(Nc1cccc(-c2ccc(-c3nc4cc(C(F)(F)F)ccc4[nH]3)s2)c1)c1c[nH]cn1 [TCMDC-136934] | 63.59 |
| O=C(Nc1ccc2c(c1)CCCN2S(=O)(=O)c1cccs1)c1cc([N+](=O)[O-])ccc1Cl [TCMDC-125153] | 96.55 |
| Cc1cccc2[nH]c(-c3cccc(-c4cccc(CNCc5ccccc5)c4)c3)nc12 [TCMDC-132713] | 10.68 |
| CN1CCCN(Cc2cccc(-c3ccc(NC(=O)c4cccc(C#N)c4)cc3)c2)CC1 [TCMDC-132673] | 15.02 |
| O=C(c1ccc2ccccc2n1)N1CCCc2cc(Br)ccc21 [TCMDC-134838] | -4.614 |
| O=S(=O)(NCCN1CCCC1)c1ccc(-c2ccc(CNCc3ccc(F)cc3)cc2)cc1 [TCMDC-132280] | 62.82 |
| O=C(/C=C/c1ccc(F)cc1)NC1CCC(CCN2CCCN(c3ccc(C(F)(F)F)cn3)CC2)CC1 (centres unmarked) [TCMDC-139724] | -25.55 |
| O=C(Nc1ccc(-c2cncc(NCCCN3CCCC3)c2)cc1)c1ccccc1 [TCMDC-133799] | 7.133 |
| CCCc1ccc(C(=O)N2C(c3nccs3)C(C(N)=O)CC2(CC(C)C)C(=O)O)cc1 (centres unmarked) [TCMDC-138717] | -10.33 |
| CCOC(=O)C1CCN(CCOc2cc(NC(=O)/C=C/c3ccccc3Cl)ccc2Br)CC1 [TCMDC-140963] | -16.5 |
| Cc1noc(-c2ccc3c(c2)CCN(CCC2CCC(NC(=O)/C=C/c4ccc(F)cc4)CC2)CC3)n1 (centres unmarked) [TCMDC-139865] | -60.69 |
| CS(=O)(=O)NCCCNCc1ccc(-c2cccc(-c3nc4ccc(C(F)(F)F)cc4[nH]3)c2)cc1 [TCMDC-133087] | 6.297 |
| Cc1cccc2nc(-c3ccc(-c4ccc(NC(=O)C(C)CN5CCN(C)CC5)cc4)s3)[nH]c12 (centres unmarked) [TCMDC-137154] | -22.77 |
| Cc1nnsc1C(=O)Nc1cccc(-c2cccc(-c3nc4ccc(C(F)(F)F)cc4[nH]3)c2)c1 [TCMDC-137084] | -5.727 |
| CCOc1cc(C(=O)NC2CCN(Cc3ccccc3)C2)ccc1-c1nc2ccc(Cl)cc2[nH]1 (centres unmarked) [TCMDC-140911] | -5.376 |
| Clc1cc(Nc2ccnc3ccc(Br)cc23)ccc1Oc1ccc2ccccc2c1Cl [TCMDC-124239] | 37.87 |
| CCCC(=O)NC(c1ccc(C)cc1)c1ccc2cccnc2c1O (centres unmarked) [TCMDC-123605] | 92.74 |
| CC(C)N1CCC(N(Cc2ccc(-c3ccc(C(F)(F)F)cc3)cc2)C(=O)Cn2c(SCc3cccc(F)c3F)nc(=O)c3ccccc32)CC1 [TCMDC-141312] | 121.2 |
| Cc1noc(C)c1-c1ccc2c(Nc3ccccc3C(C)(C)C)c(C(=O)NCc3ccc(C(F)(F)F)cc3)cnc2c1.Cl [TCMDC-136348] | -20.49 |
| COc1ccc2cc(CNCCCCCCNCc3ccc4cc(OC)ccc4c3)ccc2c1 [TCMDC-137797] | 110.4 |
| CC[C@H]1CN2CC[C@@H]1C[C@H]2[C@H](O)c1cc(N2CCOCC2)nc2ccc(OC)cc12 [TCMDC-141416] | -92.7 |
| COc1ccc2ncc(F)c(CCN3CC[C@@H](CNCc4ccc5c(c4C)OCCO5)C3)c2n1 [TCMDC-136057] | 40.7 |
